Experimental data published in PubChem BioAssay AID504607 (Sanford-Burnham Center for Chemical Genomics, 2011).
Hit rate of the full screen: of about 6,200 compounds, about 4,800 (77%) were called active. The set was probably picked from earlier hits. These entries were drawn from the full list. A number with no mark means an inactive call.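 How the source made its calls: active means mean inhibition at 8 µM reaching about 37%, which flags the compound as non-specific (limit read from the data); inactive means the rest.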

Assay: luminescence decrease from intact luciferase reporter – cell-based, single concentration, SaOS-2, counter-screen for Mdm2/MdmX interaction inhibitor project, confirmation (AID 504607);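 further: p53-null SaOS-2 cells with luciferase driven by a doxycycline-inducible promoter; compound on cells about two nights before reading with doxycycline added after day one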
Conditions: SaOS-2 full-length luciferase counterscreen, at 8 µM, hits give high values

Row | Compound | inhibition
1 | CCSc1nsc(NC(=O)Nc2cccc(C(C)=O)c2)n1 | 41% (active)
2 | COc1ccc(-c2cc(C(=O)N(C)CC(=O)Nc3ccccc3Cl)c3ccccc3n2)cc1OC | 79% (active)
3 | CCCCn1c(-c2cccc(C)c2)nc2cc3[nH]c(=O)c(C(C)C)nc3cc21 | 91.6% (active)
4 | O=C(Nc1nc2ccc([N+](=O)[O-])cc2s1)c1ccc(S(=O)(=O)N2CCCc3ccccc32)cc1 | 20%
5 | COc1ccc(CCn2c(=N)c(C(=O)NCC3CCCO3)cc3c(=O)n4cccc(C)c4nc32)cc1OC (stereo not given) | 54% (active)
6 | Brc1ccc2ncnc(NCc3cccnc3)c2c1 | 26.8%
7 | O=[N+]([O-])/C=C/c1ccc2c(ccn2Cc2ccccc2)c1 | 49% (active)
8 | CCOC(=O)c1c(NC(=O)c2ccc(S(=O)(=O)N(C)CC3CCCO3)cc2)sc2c1CC(C)(C)NC2(C)C (stereo not given) | 62.7% (active)
9 | NS(=O)(=O)c1ccc(N=Nc2c(O)[nH]c3ccc(Br)cc23)cc1 | 86.5% (active)
10 | Cc1ccc(-n2[nH]c(C)c(/C=N/NC(=O)c3cccc([N+](=O)[O-])c3)c2=O)cc1C | 46.2% (active)
11 | O=C(CCCN1C(=O)/C(=C\c2ccccc2)SC1=S)Nc1ccccc1O | 30.3%
12 | O=C(CCCCCn1c(=S)[nH]c2cc3c(cc2c1=O)OCO3)N1CCN(c2ccc(F)cc2)CC1 | 79.3% (active)
13 | Cc1cc(C(=O)COC(=O)CNC(=O)c2ccc(F)cc2)c(C)n1Cc1ccco1 | 98.9% (active)
14 | Cc1ccc(-c2cn3cc(C)ccc3n2)cc1 | 29%
15 | Oc1c(CN2CCN(c3ccc(F)cc3)CC2)cc(Cl)c2cccnc12 | 25.7%
16 | CCOc1ccc(S(=O)(=O)Nc2cccc(C(=O)NCC3(N4CCCCC4)CCCCC3)c2)cc1 | 56.1% (active)
17 | COc1cc(/C=N/NC(=O)Nc2ccccc2)ccc1OCCOc1ccccc1C | 62.6% (active)
18 | CCN(CC)c1ccc(/C=N/Nc2nc(C)cc(C)n2)c(O)c1 | 38.6% (active)
19 | COc1ccc2cc1Oc1ccc(cc1)C[C@H]1c3cc(c(OC)cc3CCN1C)Oc1c(O)c(OC)cc3c1[C@H](C2)N(C)CC3 | 51.1% (active)
20 | COc1ccc(C(=O)O/N=C(\N)Cc2ccc(Cl)cc2Cl)cc1OC | 47.8% (active)
21 | COc1ccc(-c2nn(C)c(=O)c3ccccc23)cc1NC(=O)COc1ccccc1 | 53.5% (active)
22 | COc1ccccc1N1CCN(c2ncnc3sc(C)c(-c4ccccc4)c23)CC1 | 80.6% (active)
23 | Cc1ccccc1C(=O)N1CCN(c2ccc(NC(=O)c3cccs3)cc2)CC1 | 65.1% (active)

Row | Compound | inhibition
24 | CC1(C)CCSC(/C=C/c2ccccc2)=N1 | 30.5%
25 | FC(F)(F)c1nnc2c3ccccc3c(Cl)nn12 | 79.9% (active)
26 | CC(=O)Nc1ccc(NC(=O)C(C)OC(=O)c2ccccc2C(=O)c2ccc(Cl)c([N+](=O)[O-])c2)cc1 (stereo not given) | 52.9% (active)
27 | CCOC(=O)c1c(-c2ccc(C)cc2C)csc1NC(=O)CSc1nnnn1C | 73.6% (active)
28 | Cc1cc2cc3c(cc2nc1SCC(=O)Nc1c(C)cccc1C)CCC3 | 60.3% (active)
29 | CC(=O)c1ccc(Oc2cc(C)nc(-n3nc(C)cc3C)n2)cc1 | 78.7% (active)
30 | COc1c(C)c2c(c(O)c1C/C=C(\C)CCC(=O)O)C(=O)OC2 | 22.9%
31 | CCCc1nc(NCc2ccc3c(c2)OCO3)c2nnn(Cc3ccccc3Cl)c2n1 | 91.5% (active)
32 | Cc1ccc(CS(=O)(=O)c2ncc(Cl)c(C(=O)Nc3nnc(C)s3)n2)cc1 | 50.9% (active)
33 | Cc1ccc(-c2nn(C(C)(C)C)c3ncnc(N)c23)cc1 | 30.7%
34 | Cc1cc(=O)oc2cc(OCC3CC(c4ccccc4Cl)=NO3)ccc12 (stereo not given) | 117% (active)
35 | Oc1ccccc1N1CCN(c2ncnc3sc(-c4ccccc4)cc23)CC1 | 58.6% (active)
36 | Cc1ccccc1OCCOc1ccc([N+](=O)[O-])cc1/C=N/n1cnnc1 | 89% (active)
37 | COc1cc(SC)ccc1C(=O)Nc1nc(C)cs1 | 43.3% (active)
38 | O=C(/C=C/Sc1ncn[nH]1)c1ccc(Cl)cc1 | 51% (active)
39 | CCNS(=O)(=O)c1ccc(NC(=O)Nc2cccc(C(F)(F)F)c2)cc1 | 53.4% (active)
40 | CC1=C/C(=N\OS(=O)(=O)c2ccccc2)C=CC1=O | 45.1% (active)
41 | COc1ccc2sc(-c3ccc(S(C)(=O)=O)cc3)c(C#Cc3cncn3C)c2c1 | 44.8% (active)
42 | N#Cc1ccc(C(=O)Nc2nc(-c3cccs3)c(C(=O)C(F)(F)F)s2)cc1 | 54.4% (active)
43 | CCOC(=O)c1c(-c2cccc(C)c2)csc1NC(=O)c1c(-c2ccccc2)noc1C | 52.8% (active)
44 | O=C(CCCN1C(=O)/C(=C/c2ccccc2)SC1=S)Nc1ccc(O)cc1 | 51.8% (active)
45 | CN(NC(=O)c1ccccc1F)c1nc(C(F)(F)F)nc2ccccc12 | 63.5% (active)
